# The supplement of paper PMC3334620
# The full ranking holds about 33,000 sequences; the median of “E-score (-0.5 to 0.5)” is about -0.01, and the highest 2% start at about 0.26. The entries come from a sample that favours the highest values as a whole.
# Molecular target: Ste12 (UniProt P13574)
# Assay: PBM E-score (8-mer binding enrichment) (E-score (-0.5 to 0.5)); higher = stronger / more preferred TF binding
# Settings: protein concentration: 200 nM; construct: GST-DNA-binding domain
# Method in brief: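 For each ungapped eight-base word taken together with its reverse complement, the Universal PBM Analysis Suite assigned an E-score. Binding data came from GST-tagged yeast transcription factors, applied at about 100-200 nM, on universal all-10-mer Agilent arrays made double-stranded by primer extension. Fluorescent anti-GST marked bound protein, and scans were normalised with masliner.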
# UniProt P13574, sequence (P13574 whole entry): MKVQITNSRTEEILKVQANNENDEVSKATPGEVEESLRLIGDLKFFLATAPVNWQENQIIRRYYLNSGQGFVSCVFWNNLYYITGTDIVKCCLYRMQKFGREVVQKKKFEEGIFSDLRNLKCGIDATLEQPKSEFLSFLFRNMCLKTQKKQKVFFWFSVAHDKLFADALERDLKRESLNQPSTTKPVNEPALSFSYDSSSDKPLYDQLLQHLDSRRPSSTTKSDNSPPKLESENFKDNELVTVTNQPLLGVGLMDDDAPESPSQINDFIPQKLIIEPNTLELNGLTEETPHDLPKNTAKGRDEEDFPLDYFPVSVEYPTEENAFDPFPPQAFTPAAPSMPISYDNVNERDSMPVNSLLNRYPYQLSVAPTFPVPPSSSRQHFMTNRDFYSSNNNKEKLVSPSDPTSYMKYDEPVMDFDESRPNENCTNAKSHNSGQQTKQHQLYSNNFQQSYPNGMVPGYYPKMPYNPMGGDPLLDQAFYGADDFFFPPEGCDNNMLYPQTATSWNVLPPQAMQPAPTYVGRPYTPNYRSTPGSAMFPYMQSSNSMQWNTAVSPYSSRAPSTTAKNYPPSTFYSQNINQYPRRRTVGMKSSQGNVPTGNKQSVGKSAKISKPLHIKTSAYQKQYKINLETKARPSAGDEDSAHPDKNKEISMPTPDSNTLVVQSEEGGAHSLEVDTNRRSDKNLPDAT
row,Sequence,PBM E-score
1,AGGTCAGA,-0.113
2,AGGGGCGC,0.0204
3,CGCCTACA,0.0882
4,CGGTTTCA,0.452
5,GGCGCTTA,0.0142
6,ATAGATCG,0.0199
7,CGAAGAAA,0.195
8,AATGATAA,0.263
9,AAACCCCC,-0.122
10,GCTAACAA,-0.046
11,TTCAAGAA,0.247
12,AAACGTTA,0.0762
13,ACCCTCCA,-0.0426
14,CTAACCTC,-0.0539
15,CACCGCCC,0.27
16,ACAATATA,0.271
17,ATGATACG,0.25
18,CCCCTAGG,-0.254
19,GAACTTAA,0.115
20,AATAAGAA,0.276
21,GTTTCATA,0.481
22,AAACGTTT,0.283
23,AAAACCGA,0.115
24,ATGCGATG,0.00552
25,ACGAAACA,0.327

row,Sequence,PBM E-score
1,GTAAAATA,0.131
2,AAGTTTCA,0.437
3,CACGAAAG,0.095
4,CGCTTGCC,-0.062
5,AAGGTTCG,-0.185
6,GGTTGTAA,0.0372
7,CTGATCAC,-0.0885
8,TTGAAAAA,0.323
9,ATTAAATA,0.292
10,ATTGTGTG,-0.0472
11,ATAAAAAC,0.134
12,CCGTTGCA,0.0898
13,ATAAATAG,0.0906
14,ACGCCCCA,0.239
15,AGTTCGAC,-0.147
16,CTTATAAA,0.223
17,ACGTCTAC,-0.118
18,CGGCTATC,-0.174
19,CTCCAAAA,0.183
20,GCTAGACA,-0.118
21,AATTTATA,0.274
22,AAAAAAAG,0.294
23,ACGCTGTG,-0.038
24,TGTTTGAA,0.378
25,AACAAAGC,0.294

row,Sequence,PBM E-score
1,GAATAATC,0.00357
2,CTTTAGTC,-0.0859
3,TAAACATA,0.218
4,CCCCGCCA,0.38
5,CCCGCCAC,0.213
6,CCGTTTGA,0.056
7,TATAAAAA,0.27
8,GAGATGGA,-0.167
9,AGACTGCT,0.0365
10,CGTGGCGC,-0.1
11,CGGAAGAA,0.0583
12,ACAGGTCT,-0.267
13,GTTTACGA,0.0472
14,GGTGAAAC,0.463
15,CGCGGGGA,0.333
16,CGCGATGC,-0.182
17,CAGTTTCC,0.0749
18,GAAACCGA,0.267
19,GTTTGCAA,0.186
20,CAAAAGCG,0.14
21,ACGGGTAC,-0.139
22,GCTTCCAC,-0.11
23,ATTCGACG,0.087
24,TAGCGAAA,0.118
25,AAAGTCAA,0.189

row,Sequence,PBM E-score
1,ACGAAACT,0.127
2,ATGTTACG,-0.0262
3,GCGTTTTA,0.352
4,ACAAACAC,0.266
5,ATGAGACC,-0.144
6,AATTTAAC,0.208
7,ATGTTTGG,0.151
8,ATTAATCG,0.273
9,TAGGCCTA,-0.15
10,ATTGTTTC,0.356
11,AAAACAAA,0.293
12,ATTTTACA,0.113
13,TGAAACCA,0.438
14,CCAAGAAC,-0.11
15,CAGTAGGC,-0.0958
16,ACCATAAT,0.114
17,CCCTCCCG,0.0504
18,CTCCCCGA,0.0416
19,ACCTGCTC,-0.0508
20,CAACCGCG,0.0561
21,ATTATTTA,0.281
22,ATGTTACA,0.297
23,AGTCAGTG,-0.0387
24,GTCTTATA,0.0618
25,GCGAGCCA,-0.0412

row,Sequence,PBM E-score
1,AACTCGCC,-0.0534
2,GCCGACGA,0.17
3,TAATTGAA,0.0688
4,GCAGAGGC,-0.185
5,ACACAAAT,0.108
6,AGCCTGTC,-0.181
7,ATGCGCAC,0.0144
8,CGCGCTAC,0.00148
9,GCGGGAAA,0.121
10,GGAACGCC,-0.017
11,GTTTTTTA,0.149
12,AGTATATC,-0.0122
13,ATGTTTAA,0.0895
14,AATTTTCG,0.128
15,CGGTAGAA,-0.142
16,AAAACACT,0.215
17,CGTTTAGC,-0.0383
18,AGGGCGGG,0.296
19,CTGAAATC,-0.0192
20,CTCGCACA,0.127
21,CGGTTTGC,0.0736
22,AATCAATG,0.0688
23,CCGCCAGG,-0.206
24,CGGTGGAC,-0.157
25,AGTGCGGA,0.0511

row,Sequence,PBM E-score
1,ATAGCCTG,-0.0913
2,AAGTTGCA,-0.0946
3,AAAACGAA,0.237
4,CAAACGCA,-0.133
5,GCCGAAAC,0.178
6,TAAACGTA,-0.115
7,CTTGGTTA,0.052
8,ACTAAGAG,-0.0255
9,GCATCAGC,0.034
10,GGTGTTGA,-0.0828
11,ATCACAGG,-0.0882
12,ACATATTA,0.193
13,AAAAATCA,0.254
14,GTTAAAGA,0.0582
15,CTCCCATA,-0.0685
16,GGCGTGGA,-0.0873
17,TACTGGAA,0.182
18,AACTATGG,-0.0761
19,GCTCTACC,-0.167
20,CGAATGAA,0.084
21,GATTAATA,0.246
22,TTTAAAAA,0.184
23,GATAAAGA,0.0926
24,TGTACTAA,0.053
25,ACTACATG,0.0147

row,Sequence,PBM E-score
1,ATTTCATA,0.124
2,GCCGCGGC,0.29
3,ACAGAATA,0.0915
4,ACAAGCAA,-0.00365
5,GGGGAAAA,0.112
6,CAGGCAAA,0.0381
7,AGCAAACC,0.194
8,CGAAAAGA,0.242
9,GTTTAATA,0.179
10,GCCCTGGA,-0.235
11,CCCGTCTA,-0.125
12,TAACGTAA,0.191
13,AGTTTCAC,0.338
14,CTTTAATA,0.209
15,AGGGCGGA,-0.248
16,ATAATATA,0.301
17,TAAATTTA,0.334
18,GTCGCGAA,-0.0274
19,ACGAAACC,0.242
20,ACAAAATG,0.0682
21,GCGTGAAC,-0.0471
22,CTCTCCTC,-0.168
23,AAAAGTTC,0.0553
24,CCAGATCC,-0.149
25,GGAAAAAA,0.309

row,Sequence,PBM E-score
1,AGAAAAGA,0.297
2,ATACACAC,-0.0713
3,CATGTTTA,0.199
4,TGTCACAA,0.3
5,AAAACACA,0.198
6,GGGGCGGA,0.404
7,AGGGCGTG,-0.116
8,ATTCAAAC,0.279
9,AGCATAAC,-0.00864
10,CCTCCCAA,-0.136
11,CTCTTTAA,-0.122
12,GTATCAGA,0.119
13,ATGCCTCG,0.00724
14,CTAAATAA,0.0819
15,GCACGCCA,-0.201
16,ATAGCAGA,-0.0552
17,AAACACAG,0.118
18,ATGTATCC,0.0246
19,CTACCAAA,0.0171
20,ATTAATTA,0.237
21,CGCCCTTA,-0.0507
22,AAATATAC,0.225
23,CGTAAAAA,0.126
24,GCGGCAGA,-0.128
25,TCATGAGA,0.0861

row,Sequence,PBM E-score
1,AAACAAAG,0.233
2,AGCTAGAA,-0.0198
3,CGCTGGTA,-0.118
4,ATTCGAAG,-0.0567
5,CCGATTTA,0.199
6,CTGTTTTC,0.0946
7,ATTCCCTG,0.0875
8,CGCTCTTC,0.00173
9,AAGTAACA,0.291
10,ATGGTTTC,0.28
11,GCTTGGGA,-0.164
12,CCTCCCCC,-0.134
13,CTACAAAA,0.228
14,CACCGTGC,0.131
15,ATATCAAG,0.139
16,CAAACGTA,-0.052
17,AAACCCCG,0.28
18,GGGACACA,0.17
19,AAATGATA,0.292
20,AACTGTAT,0.134
21,AGCCCCTC,-0.00471
22,AATATATA,0.22
23,CGTTGAAA,0.185
24,AATTAAAA,0.308
25,GTATGGAC,-0.0968

row,Sequence,PBM E-score
1,ACAATGGC,0.0105
2,ATAATTAC,0.131
3,AAATTTGA,0.123
4,CCCAGCGG,-0.192
5,CCATATCC,0.0086
6,ATTTTTTG,0.222
7,CCCTGTTA,0.279
8,AAATTTAC,0.197
9,AAGTACGT,-0.0519
10,TAATTAGA,0.161
11,CTCCCCTA,-0.0541
12,CTTCAAAC,0.218
13,CTCATAAA,-0.00236
14,CAGTAGGG,-0.176
15,GATCAAAA,0.194
16,TAGATGAA,0.279
17,ACTACTTC,-0.0884
18,CGTTTGAG,0.111
19,AATGAATG,0.292
20,CCGGCTAC,0.0776
21,AGGAAAAA,0.16
22,AATACAAT,0.0948
23,TTATGCAA,0.0901
24,TCCTAAGA,-0.00559
25,ATTATTTG,0.106

row,Sequence,PBM E-score
1,CTTATTAC,0.0999
2,GCGGGGAA,0.261
3,ACAAATTA,0.263
4,TGCTCACA,-0.148
5,TGGCATAA,0.307
6,CTTTGCTA,0.162
7,CACCTAAC,0.0515
8,AAACGGAG,0.0885
9,CAACACTA,0.0388
10,CACGAAAA,0.243
11,AGGGTGGC,-0.0324
12,TATATAAA,0.267
13,AAATATTC,0.14
14,GCCCACAC,0.0974
15,ACTTTCAT,-0.0303
16,TATTGGAA,-0.00217
17,TAGTAAAA,0.211
18,ACGGGCCC,-0.199
19,AAAAAACG,0.269
20,ACGACTAT,-0.0677
21,CTTGAGGA,-0.147
22,ACCGCTCA,-0.0178
23,GATAGAAC,0.0461
24,AAAACAGG,-0.0182
25,ATAACCAA,0.294

row,Sequence,PBM E-score
1,ATACGTGG,-0.0972
2,TAAATAAA,0.228
3,TTATGAAA,0.431
4,GTGGGCGA,-0.0639
5,GTGTAACA,0.319
6,GCCCCTCC,0.445
7,AACTCGTA,0.143
8,CCGCACCC,0.222
9,TAAATATA,0.321
10,ATTAAAAC,0.313
11,AGGTGAAA,0.235
12,AAAAATAC,0.25
13,GCCAACTA,-0.196
14,ATATCATC,0.141
15,GTGCGCAA,-0.0274
16,ACTTCCAT,0.0326
17,AACTTATG,0.0251
18,CAGGGCGA,-0.103
19,CTCAAACA,0.341
20,GCCGCGGA,0.0303
21,ACCTCCCA,-0.187
22,CTTGAACC,-0.0679
23,AATAAGAG,0.0566
24,GAAATATC,0.0344
25,CAAATAAC,0.283

row,Sequence,PBM E-score
1,TACCTACA,-0.0205
2,CAGTTTTC,0.105
3,ACAATTTA,0.163
4,AGGGCGTA,-0.176
5,CGGGTTAC,0.0422
6,CCCGCCCC,0.32
7,AATAATAG,0.0434
8,TACTTCAA,0.0645
9,AGGAGGGG,0.285
10,GGCGCAAA,0.218
11,AACTTTCT,0.128
12,TAATAAAA,0.225
13,CTGTTTCA,0.484
14,ATCAATTC,0.0349
15,CTACCACC,-0.102
16,TAACGATA,0.138
17,GATTTAAA,0.113
18,AATAAAAT,0.183
19,GTTAAAAA,0.291
20,ACTGGGTG,-0.107
21,CCCTAGTA,0.0343
22,AAGCCCCA,-0.237
23,GATAAACC,0.0557
24,GCCGCCCC,0.307
25,CTTGTTTC,0.375

row,Sequence,PBM E-score
1,CACCTATC,0.0217
2,CGTGGGGA,0.0623
3,TAAATGAA,0.185
4,TAAAAACA,0.223
5,ACATACAG,0.0443
6,AGAGAGGG,-0.255
7,AGTTTCTA,0.16
8,CGTGGAAA,0.19
9,GCCTGTTA,0.00489
10,CTATGATA,-0.0247
11,GTAGCCAC,-0.27
12,CACTATTC,0.0168
13,CCCAGGTC,-0.207
14,AAACAAAA,0.225
15,AGAGGGAG,-0.106
16,CAGTTTCG,0.181
17,AACCCACA,-0.0351
18,TGAGACAA,0.274
19,TGGTGAAA,0.277
20,GCTTATCC,0.0792
21,AGTTTCAG,0.464
